# Screens: PubChem BioAssay, several laboratories
# Beta apoptosis = blocks beta cell apoptosis; INS-1E cytokine-induced death, ATP luminescence, 48 h; percent of positive-control rescue, neutral wells zero; protection from apoptosis, % (no concentration beside the values); hit rate 0.8% among 300,000;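 active = Every replicate reaches about 75%, or at least half do and their mean reaches it too, limit read from the data; inconclusive = At least half of replicates reach the limit but their mean does not; inactive = Under half of replicates reach the limit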;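 note: higher means more ATP so stronger rescue from cytokine killing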
# Mdm2 MdmX PPI = human Mdm2/MdmX binding inhibition. O15151+Q00987. SaOS-2 split-luciferase Mdm2/MdmX complementation, luminescence. inhibition, % at 8 µM. hit rate 3% among 330,000. AID 485346;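 active = inhibition of at least 50% at 8 µM in the primary screen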
# Gli-Sufu block = antagonists of Gli-Sufu signaling; hit rate 0.74% among 340,000; Sufu-KO-LIGHT fibroblasts, Gli luciferase reporter luminescence; inhibition, % at 5 µM; AID 588413;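 active = inhibition above about 55%, limit read from the data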
# 697 NFkB inh = inhibitors of the PMA/ionomycin-induced NF-kB reporter in 697 B cells; 697 B-cell NF-kB luciferase reporter, 16 h; inhibition, % at 4 µM; hit rate 0.33% among 330,000; AID 435022; in the data active = inhibition above about 35%
# Jurkat NFkB inh = inhibitors of the PMA/ionomycin-induced NF-kB reporter in Jurkat cells; inhibition, % at 4 µM; hit rate 0.53% among 330,000; AID 435003; PMA/ionomycin-induced NF-kB luciferase reporter, luminescence; in the data active = inhibition above about 50%
# CSC inhib = cancer stem cell inhibition; cancer stem cell-like cells viability, luminescence; inhibition, % at 7.5 µM; hit rate 1.1% among 300,000; in the data active = inhibition above about 75%; inconclusive = no clear call, values can overlap the other calls; tested in HMLE shEcad cells
# Jurkat NFkB conf = lowers PMA/ionomycin-induced NF-kB signal in Jurkat cells | shares compounds with Jurkat NFkB inh | Jurkat NF-kB luciferase, 16 h | inhibition, % at 4 µM | hit rate 27% among 2,700;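 active = inhibition reaching about 45% at 4 µM in either replicate, limit read from the data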
# 697 NFkB conf = lowers PMA/ionomycin-induced NF-kB signal in 697 B cells | shares compounds with 697 NFkB inh | 697 B-cell NF-kB luciferase, 16 h | inhibition, % at 4 µM | hit rate 35% among 2,000; in the data active = inhibition mostly above about 28%, no sharp cut-off; inactive = mostly below about 22%
# Mdm2-MdmX conf = confirmation of human Mdm2/MdmX interaction inhibitors; shares compounds with Mdm2 MdmX PPI; Mdm2-MdmX binding, luminescent assay; inhibition, % at 8 µM; hit rate 55% among 10,000; AID 489028; in the data active = inhibition above about 40%
# Full FLuc ctr = counter-screen for Mdm2/MdmX inhibitors: full-length luciferase. shares compounds with Mdm2 MdmX PPI. SaOS-2 full-length luciferase counterscreen, luminescence. inhibition, % at 8 µM. hit rate 77% among 6,200. AID 504607;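 active = mean inhibition at 8 µM reaching about 37%, which flags the compound as non-specific, limit read from the data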;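 note: p53-null SaOS-2 cells with luciferase driven by a doxycycline-inducible promoter; compound on cells about two nights before reading with doxycycline added after day one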
# Gli antag conf = Gli-SUFU antagonism confirmation, single concentration. Sufu-KO-LIGHT cells, Gli luciferase reporter, luminescence. hit rate 40% among 2,500. inhibition, % at 5 µM. shares compounds with Gli-Sufu block;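 active = mean inhibition at 5 µM reaching about 45%, limit read from the data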
# Gli cytotox = counter-screen for Gli-SUFU antagonists: cytotoxicity; cytotoxicity, % at 5 µM; hit rate 32% among 2,500; shares compounds with Gli-Sufu block; Sufu-KO-LIGHT cells cytotoxicity, ATP luminescence;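 active = mean cytotoxicity at 5 µM above about 25%, limit read from the data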;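 note: cells exposed to compound overnight for roughly 16 to 18 hours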
# Wnt3a cs = counter-screen for Gli-SUFU antagonists: Wnt3a reporter inhibition; hit rate 20% among 2,500; Wnt-LIGHT cells, Wnt3a-driven luciferase reporter, luminescence; inhibition, % at 6.25 µM; AID 651995; shares compounds with Gli-Sufu block;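 active = mean inhibition above about 25%, limit read from the data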
# Numbers stand for hits; . = inactive; ? = inconclusive; / = no result given. An excerpt weighted towards active compounds, which were near 4.5% of everything screened.
SMILES,Beta apoptosis,Mdm2 MdmX PPI,Gli-Sufu block,697 NFkB inh,Jurkat NFkB inh,CSC inhib,Jurkat NFkB conf,Gli antag conf,Gli cytotox,Wnt3a cs,others
CCOC(=O)C1=C(N)n2c(s/c(=C\c3ccco3)c2=O)=C(C(=O)OCC)C1c1ccco1 (centres undefined),.,/,.,/,/,.,/,/,/,/,
Cc1ccc(C(=O)c2cc([N+](=O)[O-])ccc2N2CCCCC2)c(C)c1,.,54.6,58.7,.,66.0,.,55.0,53.0,60.1,.,Mdm2-MdmX conf=67.4;Full FLuc ctr=124.8
COc1cc2cc(CCCOC(=O)c3ccc(C#N)cc3)oc(=O)c2cc1OC,.,.,.,.,.,.,/,/,/,/,
Cc1ccc(N/C=C/c2onc(C)c2[N+](=O)[O-])cc1,.,.,.,.,.,/,.,/,/,/,
CCCCC[n+]1cccc2c3ccccc3ccc21,110,.,74,60,52,.,.,85,27,33,697 NFkB conf=42
COc1ccc(CCNc2c(C)c(C)nc3ncnn23)cc1,100,50,72,89,70,/,65,70,45,28,697 NFkB conf=54;Mdm2-MdmX conf=46;Full FLuc ctr=69
CCC(O)C1CCN(C(=O)c2cc(COc3ccc4ncccc4c3)on2)CC1 (centres undefined),106,.,73,.,56,.,67,65,.,40,
NC(=O)CC(NC(=O)c1ccc(Br)cc1)c1ccc(N2CCCCCC2)c([N+](=O)[O-])c1 (centres undefined),.,.,60.9,.,53.8,122.8,.,.,.,.,
Cc1ccc(NC(=S)c2nc3ccccc3s2)cc1,.,.,.,.,.,.,/,/,/,/,697 NFkB conf=.
Cc1c(C)c2c(OCC(=O)N3CCC(C(=O)O)CC3)cc3c(c2oc1=O)CCC(C)(C)O3,.,.,.,.,.,.,/,/,/,/,
CC(=O)c1csc(COc2ccc(Cl)cc2)n1,.,.,.,.,.,.,/,/,/,/,697 NFkB conf=.
COc1ccc(-c2cc(C(F)(F)F)n3ncc(C(=O)N4CCCCC4c4cccnc4)c3n2)cc1 (centres undefined),.,.,.,.,.,.,/,.,.,.,
Cc1ccc(-n2[nH]c(C)c(C=Nc3ccc4[nH]c(=O)[nH]c4c3)c2=O)cc1,.,.,.,.,.,/,/,/,/,/,
O=C(Cc1ccc(N2CCNC2=O)cc1)N1CCCC(Nc2cccc(F)c2)C1 (centres undefined),.,59.7,.,.,58.6,.,.,.,40.8,.,Mdm2-MdmX conf=59.5;Full FLuc ctr=62.0
CCN(CC)c1ccc(/C=N/Nc2nc(C)cc(=O)[nH]2)c(O)c1,.,64,91,.,59,.,.,85,41,70,Mdm2-MdmX conf=80;Full FLuc ctr=.
COc1ccc(C)cc1NS(=O)(=O)c1ccc(-c2cnc(C3CC3)o2)cc1,/,82.6,65.5,.,65.6,/,68.3,62.1,65.8,.,697 NFkB conf=.;Mdm2-MdmX conf=52.0;Full FLuc ctr=111.4
O=C(NNc1ccnc2cc(Cl)ccc12)C1CCCCC1,127.1,.,76.7,.,69.1,.,63.9,76.1,35.4,34.4,
Cc1cc(C)c[n+](CC(=O)c2ccc(C)c([N+](=O)[O-])c2)c1,.,.,/,.,.,.,/,/,/,/,
CC(=O)c1ccc(Nc2ccc(-c3ccccc3F)nn2)cc1,.,.,.,.,.,.,.,/,/,/,
CCN(CC)S(=O)(=O)c1ccc(N/N=C/c2ccc(O)cc2O)nc1,.,64.8,57.7,.,50.6,112.0,.,69.6,26.4,78.7,Mdm2-MdmX conf=78.5;Full FLuc ctr=49.9
O=C(N/N=C/c1ccccc1Cl)c1[nH]c2ccc(Br)cc2c1-c1ccccc1,.,89,68,.,64,.,54,58,61,.,Mdm2-MdmX conf=75;Full FLuc ctr=106
CCOC(=O)Cc1csc(NC(=O)c2cc(=O)c3ccccc3o2)n1,.,.,.,.,.,.,/,/,/,/,
Cc1ccc(CSCCNC(=O)CSCc2ccc([N+](=O)[O-])cc2)cc1,.,.,.,.,.,.,/,.,.,.,
CC(=O)Nc1ccc(NC(=O)c2ccc(CN3CCc4ccccc4C3)cc2)cc1,.,.,.,.,.,.,/,/,/,/,
C=CCSc1nnc(-c2ccc(Cl)cc2Cl)o1,.,.,.,.,.,.,.,/,/,/,
SMILES,Beta apoptosis,Mdm2 MdmX PPI,Gli-Sufu block,697 NFkB inh,Jurkat NFkB inh,CSC inhib,Jurkat NFkB conf,Gli antag conf,Gli cytotox,Wnt3a cs,others
COc1ccc(C)cc1NC(=O)C1CCCCN1S(=O)(=O)c1ccccc1 (centres undefined),.,.,.,.,.,.,/,/,/,/,
CCOc1ccc(-c2cccc(NC(=O)c3cccs3)c2)nn1,.,.,.,.,.,/,/,/,/,/,
C/C(=N\NC(=O)C(c1ccccc1)c1ccccc1)c1ccccn1,87.8,74.8,88.7,.,78.8,.,.,55.9,30.6,37.1,Mdm2-MdmX conf=64.2;Full FLuc ctr=49.6
O=S(=O)(c1cc(F)ccc1F)N1CCN(c2ncnc3ccccc23)CC1,104,.,59,.,60,.,58,63,58,.,
Cc1noc(C)c1CSCC(=O)N(C)CC(=O)Nc1ccccc1C(F)(F)F,.,.,.,.,.,/,/,/,/,/,
CCCCOC(=O)Nc1nc2ccccc2s1,.,.,.,.,.,.,.,/,/,/,
Cc1cc(C)c(C(=O)/C=C/c2ccc3c(c2)OCO3)c(=O)[nH]1,.,.,.,.,.,.,/,/,/,/,
O=C(N/N=C/c1cccnc1)c1cc(-c2ccc(Cl)cc2)nc2ccccc12,.,.,.,.,.,.,/,/,/,/,
O=C(COC(=O)c1cnccn1)Nc1cc(S(=O)(=O)N2CCOCC2)ccc1Cl,.,.,.,.,.,/,/,/,/,/,
N=c1ccn(CC(=O)c2ccc(-c3ccccc3)cc2)cc1,133.9,66.0,81.7,.,57.9,.,.,84.2,.,29.8,Mdm2-MdmX conf=69.3;Full FLuc ctr=41.3
CC1(c2ccc3ccccc3c2)NC(=O)N(CC(=O)N2CCN(Cc3ccc(C#N)cc3)CC2)C1=O (centres undefined),/,.,68,48,58,/,68,71,.,32,697 NFkB conf=103
COc1ccc(C(C(=O)NC2CCCCC2)N(C(=O)CCl)c2ccc(C)cc2)cc1 (centres undefined),.,98.0,86.2,95.1,94.5,.,.,.,29.5,.,697 NFkB conf=.;Mdm2-MdmX conf=99.7;Full FLuc ctr=53.9
CCN1/C(=C/C=C/c2oc3ccc(-c4ccccc4)cc3[n+]2CC)Oc2ccc(-c3ccccc3)cc21,111,97,88,48,98,116,.,90,35,39,697 NFkB conf=.;Mdm2-MdmX conf=92;Full FLuc ctr=.
